According to PubChem BioAssay AID1159580 (chemical genetic matrix, 2015):
The campaign covered roughly 5,500 compounds. About 2,000 (36%) were called active. About 18% were inconclusive and are not listed. The list shows a part of the results. Unmarked numbers belong to inactive results. Rule as the data show it: active = normalized growth mostly below about 0.91 (no sharp cut-off); inconclusive = no clear call, values can overlap the other calls; inactive = mostly above about 0.92.

Assay: chemical genetic growth profiling, strain panel (AID 1159580);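 also: tested at 20 µM; growth read once vehicle control cultures reached saturation at 30 °C; 1 = growth at the plate median or of vehicle wells; lower values mean less growth of the strain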
Settings: growth OD
[1] = S. cerevisiae deletion strains, locus YDR150W, strain NUM1, stronger effect = lower value
[2] = S. cerevisiae deletion strains, locus YMR263W, strain SAP30, stronger effect = lower value
[3] = S. cerevisiae deletion strains, locus YMR307W, strain GAS1, stronger effect = lower value
[4] = S. cerevisiae deletion strains, locus YNL322C, strain KRE1, stronger effect = lower value
[5] = S. cerevisiae deletion strains, locus YAL013W, strain DEP1, stronger effect = lower value
[6] = S. cerevisiae deletion strains, locus YBR229C, strain ROT2, stronger effect = lower value
[7] = S. cerevisiae deletion strains, locus YDL101C, strain DUN1, stronger effect = lower value
[8] = S. cerevisiae deletion strains, locus YEL061C, strain CIN8, stronger effect = lower value
[9] = S. cerevisiae deletion strains, locus YGR078C, strain PAC10, stronger effect = lower value
[10] = S. cerevisiae deletion strains, locus YHR030C, strain SLT2, stronger effect = lower value
[11] = S. cerevisiae deletion strains, locus YHR087W, strain rtc3, stronger effect = lower value
[12] = S. cerevisiae deletion strains, locus YJR043C, strain POL32, stronger effect = lower value
[13] = S. cerevisiae deletion strains, locus YJR075W, strain HOC1, stronger effect = lower value
[14] = S. cerevisiae deletion strains, locus YLR039C, strain RIC1, stronger effect = lower value
[15] = S. cerevisiae deletion strains, locus YLR058C, strain SHM2 (second series), stronger effect = lower value
[16] = S. cerevisiae deletion strains, locus YLR085C, strain ARP6, stronger effect = lower value
[17] = S. cerevisiae deletion strains, locus YLR262C, strain YPT6, stronger effect = lower value
[18] = S. cerevisiae deletion strains, locus YML094W, strain GIM5, stronger effect = lower value
[19] = S. cerevisiae deletion strains, locus YMR219W, strain ESC1, stronger effect = lower value
[20] = S. cerevisiae deletion strains, locus YNL153C, strain GIM3, stronger effect = lower value
[21] = S. cerevisiae deletion strains, locus YNL298W, strain CLA4 (second series), stronger effect = lower value
[22] = S. cerevisiae deletion strains, locus YNR030W, strain Alg12, stronger effect = lower value
[23] = S. cerevisiae deletion strains, locus YPL055C, strain LGE1, stronger effect = lower value
[24] = S. cerevisiae deletion strains, locus YPL241C, strain CIN2, stronger effect = lower value
[25] = S. cerevisiae deletion strains, locus YPR135W, strain CTF4, stronger effect = lower value
[26] = S. cerevisiae strains, strain wild type, stronger effect = lower value
[27] = S. cerevisiae deletion strains, locus YHR079C, strain IRE1, stronger effect = lower value
[28] = S. cerevisiae deletion strains, locus YJL095W, strain BCK1, stronger effect = lower value
[29] = S. cerevisiae deletion strains, locus YJR066W, strain TOR1, stronger effect = lower value
[30] = S. cerevisiae deletion strains, locus YLR113W, strain HOG1, stronger effect = lower value
[31] = S. cerevisiae deletion strains, locus YNL183C, strain NPR1, stronger effect = lower value
[32] = S. cerevisiae deletion strains, locus YOR231W, strain MKK1, stronger effect = lower value
[33] = S. cerevisiae deletion strains, locus YPL256C, strain CLN2, stronger effect = lower value

## CC(C)(C)c1cc(/C=C(\C#N)C(N)=S)cc(C(C)(C)C)c1O
S. cerevisiae deletion strains, locus YAL040C, strain CLN3, stronger effect = lower value
  normalized growth: 0.912
S. cerevisiae deletion strains, locus YCL061C, strain MRC1 (second series), stronger effect = lower value
  normalized growth: 1.01
[1]
  normalized growth: 1
S. cerevisiae deletion strains, locus YDR363W, strain ESC2, stronger effect = lower value
  normalized growth: 1.04
S. cerevisiae deletion strains, locus YER002W, strain NOP16, stronger effect = lower value
  normalized growth: 0.997
[2]
  normalized growth: 1.01
[3]
  normalized growth: 1.01
S. cerevisiae deletion strains, locus YNL175C, strain NOP13, stronger effect = lower value
  normalized growth: 1.02
S. cerevisiae deletion strains, locus YNL197C, strain WHI3, stronger effect = lower value
  normalized growth: 0.913
S. cerevisiae deletion strains, locus YNL224C, strain SQS1, stronger effect = lower value
  normalized growth: 0.929
[4]
  normalized growth: 1.02
S. cerevisiae deletion strains, locus YOR083W, strain WHI5 (second series), stronger effect = lower value
  normalized growth: 0.832 (active)

## O=C1c2ccccc2C(=O)N1CNc1ccc(N2CCOCC2)cc1
[5]
  normalized growth: 1
[6]
  normalized growth: 1
S. cerevisiae deletion strains, locus YCL061C, strain MRC1, stronger effect = lower value
  normalized growth: 0.999
[7]
  normalized growth: 1.01
[1]
  normalized growth: 0.901
[8]
  normalized growth: 0.986
[9]
  normalized growth: 1
[10]
  normalized growth: 0.976
[11]
  normalized growth: 1.02
[12]
  normalized growth: 1
[13]
  normalized growth: 1.01
S. cerevisiae deletion strains, locus YKL190W, strain CNB1, stronger effect = lower value
  normalized growth: 0.994
[14]
  normalized growth: 1.02
[15]
  normalized growth: 0.997
[16]
  normalized growth: 0.977
[17]
  normalized growth: 1.01
[18]
  normalized growth: 1.02
[19]
  normalized growth: 1
[2]
  normalized growth: 0.993
[3]
  normalized growth: 1.01
[20]
  normalized growth: 1.01
[21]
  normalized growth: 1.02
[4]
  normalized growth: 0.977
[22]
  normalized growth: 0.994
S. cerevisiae deletion strains, locus YOL006C, strain TOP1, stronger effect = lower value
  normalized growth: 0.997
[23]
  normalized growth: 0.861
[24]
  normalized growth: 1.01
[25]
  normalized growth: 1.09
[26]
  normalized growth: 1.02

## OC[C@H]1O[C@H](O[C@]2(CCl)O[C@H](CCl)[C@@H](O)[C@@H]2O)[C@H](O)[C@@H](O)[C@H]1Cl
[10]
  normalized growth: 1.04
[27]
  normalized growth: 0.979
[28]
  normalized growth: 0.996
[29]
  normalized growth: 0.952
[30]
  normalized growth: 0.977
[31]
  normalized growth: 0.895
[32]
  normalized growth: 0.972
[33]
  normalized growth: 0.984

## C=C1SC(Nc2cccc(C(F)(F)F)c2)=NC12CCCCC2
[5]
  normalized growth: 0.999
[6]
  normalized growth: 1.01
[7]
  normalized growth: 1.01
S. cerevisiae deletion strains, locus YDL134C, strain PPH21, stronger effect = lower value
  normalized growth: 1.03
[1]
  normalized growth: 0.987
[8]
  normalized growth: 1.01
[9]
  normalized growth: 0.986
S. cerevisiae deletion strains, locus YGR229C, strain SMI1, stronger effect = lower value
  normalized growth: 0.999
[10]
  normalized growth: 0.955
[11]
  normalized growth: 0.99
[12]
  normalized growth: 1.01
[13]
  normalized growth: 0.995
[14]
  normalized growth: 0.958
[15]
  normalized growth: 0.987
[16]
  normalized growth: 1.03
[17]
  normalized growth: 0.971
[18]
  normalized growth: 1.02
[19]
  normalized growth: 0.999
[2]
  normalized growth: 0.982
[3]
  normalized growth: 0.937
[20]
  normalized growth: 0.973
[21]
  normalized growth: 0.985
[4]
  normalized growth: 1.01
[22]
  normalized growth: 1.01
[23]
  normalized growth: 0.995
[24]
  normalized growth: 1.01
[25]
  normalized growth: 0.904
[26]
  normalized growth: 1

## FC(F)(F)c1cccc(NC(=S)NN=C2CCCCCC2)c1
S. cerevisiae deletion strains, locus YAR019C, strain CDC15, stronger effect = lower value
  normalized growth: 0.978
S. cerevisiae deletion strains, locus YBL105C, strain PKC1, stronger effect = lower value
  normalized growth: 0.983
S. cerevisiae deletion strains, locus YBR135W, strain CKS1, stronger effect = lower value
  normalized growth: 0.994
S. cerevisiae deletion strains, locus YBR136W, strain MEC1, stronger effect = lower value
  normalized growth: 0.987
S. cerevisiae deletion strains, locus YBR160W, strain CDC28, stronger effect = lower value
  normalized growth: 0.991
S. cerevisiae deletion strains, locus YDL017W, strain CDC7, stronger effect = lower value
  normalized growth: 0.983
S. cerevisiae deletion strains, locus YDL028C, strain MPS1, stronger effect = lower value
  normalized growth: 0.997
[7]
  normalized growth: 0.984
S. cerevisiae deletion strains, locus YDL108W, strain KIN28, stronger effect = lower value
  normalized growth: 1
S. cerevisiae deletion strains, locus YDL132W, strain cdc53, stronger effect = lower value
  normalized growth: 0.989
S. cerevisiae deletion strains, locus YDL214C, strain PRR2, stronger effect = lower value
  normalized growth: 0.909
S. cerevisiae deletion strains, locus YDR052C, strain DBF4, stronger effect = lower value
  normalized growth: 0.982
S. cerevisiae deletion strains, locus YDR054C, strain cdc34, stronger effect = lower value
  normalized growth: 0.966
S. cerevisiae deletion strains, locus YDR226W, strain ADK1, stronger effect = lower value
  normalized growth: 0.978
S. cerevisiae deletion strains, locus YDR477W, strain SNF1, stronger effect = lower value
  normalized growth: 0.91
S. cerevisiae deletion strains, locus YER123W, strain YCK3, stronger effect = lower value
  normalized growth: 0.831
S. cerevisiae deletion strains, locus YER133W, strain GLC7, stronger effect = lower value
  normalized growth: 0.892
S. cerevisiae deletion strains, locus YFL009W, strain cdc4, stronger effect = lower value
  normalized growth: 0.986
S. cerevisiae deletion strains, locus YFL029C, strain CAK1, stronger effect = lower value
  normalized growth: 0.983
S. cerevisiae deletion strains, locus YFR003C, strain YPI1, stronger effect = lower value
  normalized growth: 0.989
S. cerevisiae deletion strains, locus YFR019W, strain FAB1, stronger effect = lower value
  normalized growth: 0.946
S. cerevisiae deletion strains, locus YFR028C, strain CDC14, stronger effect = lower value
  normalized growth: 0.992
S. cerevisiae deletion strains, locus YGR040W, strain KSS1, stronger effect = lower value
  normalized growth: 0.914
S. cerevisiae deletion strains, locus YGR052W, strain FMP48, stronger effect = lower value
  normalized growth: 0.924
S. cerevisiae deletion strains, locus YGR092W, strain DBF2, stronger effect = lower value
  normalized growth: 0.823
[10]
  normalized growth: 0.846 (active)
[27]
  normalized growth: 0.81
S. cerevisiae deletion strains, locus YHR082C, strain KSP1, stronger effect = lower value
  normalized growth: 0.997
S. cerevisiae deletion strains, locus YHR205W, strain SCH9, stronger effect = lower value
  normalized growth: 0.914
S. cerevisiae deletion strains, locus YIL147C, strain SLN1, stronger effect = lower value
  normalized growth: 0.987
[28]
  normalized growth: 0.887
S. cerevisiae deletion strains, locus YJL128C, strain PBS2, stronger effect = lower value
  normalized growth: 0.98
S. cerevisiae deletion strains, locus YJL157C, strain FAR1, stronger effect = lower value
  normalized growth: 0.869
S. cerevisiae deletion strains, locus YJR016C, strain ILV3, stronger effect = lower value
  normalized growth: 0.993
S. cerevisiae deletion strains, locus YJR066W, strain TOR1 (second series), stronger effect = lower value
  normalized growth: 0.827
[29]
  normalized growth: 0.907
S. cerevisiae deletion strains, locus YKL048C, strain ELM1, stronger effect = lower value
  normalized growth: 0.949
S. cerevisiae deletion strains, locus YKL067W, strain YNK1, stronger effect = lower value
  normalized growth: 0.92
S. cerevisiae deletion strains, locus YKL101W, strain HSL1, stronger effect = lower value
  normalized growth: 0.928
S. cerevisiae deletion strains, locus YKL193C, strain SDS22, stronger effect = lower value
  normalized growth: 0.986
S. cerevisiae deletion strains, locus YKL203C, strain TOR2, stronger effect = lower value
  normalized growth: 0.936
[30]
  normalized growth: 0.811 (active)
S. cerevisiae deletion strains, locus YLR133W, strain CKI1, stronger effect = lower value
  normalized growth: 0.921
S. cerevisiae deletion strains, locus YLR403W, strain SFP1, stronger effect = lower value
  normalized growth: 0.882
S. cerevisiae deletion strains, locus YML070W, strain DAK1, stronger effect = lower value
  normalized growth: 0.897
S. cerevisiae deletion strains, locus YMR001C, strain CDC5, stronger effect = lower value
  normalized growth: 0.979
S. cerevisiae deletion strains, locus YMR205C, strain PFK2 (second series), stronger effect = lower value
  normalized growth: 0.936
S. cerevisiae deletion strains, locus YMR277W, strain FCP1, stronger effect = lower value
  normalized growth: 0.988
S. cerevisiae deletion strains, locus YNL006W, strain LST8, stronger effect = lower value
  normalized growth: 0.986
S. cerevisiae deletion strains, locus YNL020C, strain ARK1, stronger effect = lower value
  normalized growth: 0.902
S. cerevisiae deletion strains, locus YNL161W, strain CBK1, stronger effect = lower value
  normalized growth: 0.987
[31]
  normalized growth: 0.949
S. cerevisiae deletion strains, locus YNL207W, strain RIO2, stronger effect = lower value
  normalized growth: 0.98
S. cerevisiae deletion strains, locus YNL222W, strain SSU72, stronger effect = lower value
  normalized growth: 1
S. cerevisiae deletion strains, locus YNL307C, strain MCK1 (second series), stronger effect = lower value
  normalized growth: 0.798
S. cerevisiae deletion strains, locus YOL078W, strain AVO1, stronger effect = lower value
  normalized growth: 0.994
S. cerevisiae deletion strains, locus YOL136C, strain PFK27, stronger effect = lower value
  normalized growth: 0.896
S. cerevisiae deletion strains, locus YOR061W, strain CKA2, stronger effect = lower value
  normalized growth: 0.862
S. cerevisiae deletion strains, locus YOR119C, strain RIO1, stronger effect = lower value
  normalized growth: 0.973
[32]
  normalized growth: 0.828
S. cerevisiae deletion strains, locus YOR329C, strain SCD5, stronger effect = lower value
  normalized growth: 0.988
S. cerevisiae deletion strains, locus YPL031C, strain PHO85, stronger effect = lower value
  normalized growth: 0.884
S. cerevisiae deletion strains, locus YPL153C, strain RAD53, stronger effect = lower value
  normalized growth: 0.872
S. cerevisiae deletion strains, locus YPL204W, strain HRR25, stronger effect = lower value
  normalized growth: 0.838
S. cerevisiae deletion strains, locus YPL209C, strain IPL1, stronger effect = lower value
  normalized growth: 0.988
[33]
  normalized growth: 0.84 (active)
S. cerevisiae deletion strains, locus YPR025C, strain CCL1, stronger effect = lower value
  normalized growth: 0.995
S. cerevisiae deletion strains, locus YPR106W, strain ISR1, stronger effect = lower value
  normalized growth: 0.994
S. cerevisiae deletion strains, locus YPR111W, strain DBF20, stronger effect = lower value
  normalized growth: 0.984
S. cerevisiae deletion strains, strain NNK1, stronger effect = lower value
  normalized growth: 1
S. cerevisiae deletion strains, strain TSCII, stronger effect = lower value
  normalized growth: 0.982
